Rows were chosen to be rich in hits. Some 15% of all compounds tested hit in one or more screens of this group.
Sm TGR inh: qHTS Assay for the Inhibitors of Schistosoma Mansoni Peroxiredoxins; purified TGR, DTNB reduction, TNB absorbance 405 nm; 360,000 compounds, 3% hits; Schistosoma mansoni thioredoxin glutathione reductase (TGR), Q962Y6; AID 485364, 2010; Potency, µM (titrated, usually from 114 µM), for inactives: at the top dose activity change, negative = inhibition, actives largely listed as inhibitors; note: potency is the fitted concentration of half-maximal effect; % is set by controls: 0 for no effect and ±100 for the full control effect; nearly all actives have a fitted effect of over 60% in size
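Kinetic colorimetric format: TGR-catalysed, NADPH-driven DTNB reduction monitored via TNB absorbance. Enzyme dispensed at 20 nM; compound exposure 15 min at room temperature before reaction start.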
SARS PLP yeast: qHTS of Yeast-based Assay for SARS-CoV PLP; Potency, µM (series often up to 32.9 µM), inactives show at the highest dose activity, positive = growth rescue, actives largely listed as activators; 330,000 compounds, 0.19% hits; AID 485353, 2010; S. cerevisiae expressing SARS-CoV PLpro, growth rescue; calls by dose curve; note: potency is the fitted concentration of half-maximal effect; 0% is about no effect; nearly all actives have a fitted effect of over 55% in size
HCMV inh: qHTS Assay for inhibitors of the human cytomegalovirus (HCMV). HFF cells, HCMV-luciferase reporter, 72 h; hits give low values. activity change, negative = inhibition, % at 57.5 µM. 410,000 compounds, 4.5% hits. AID 1259415, 2018; in the data active = activity change below about -60%; inconclusive = no clear call, values can overlap the other calls; inactive = above about -39%; note: % is set by controls: 0 for no effect and ±100 for the full control effect
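HFF cells seeded 16 h at 37C, treated with compounds, infected with luciferase-reporter HCMV at MOI 1 PFU/cell; luciferase read at 72 h post infection, normalized to buffer-only and Salinomycin controls.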
Pf growth 96h: Primary qHTS for delayed death inhibitors of the malarial parasite plastid, 96 hour incubation; Potency, µM (top dose mostly 28.7 µM), inactives show at the highest dose activity change, negative = inhibition, usual class: inhibitors; P. falciparum luciferase reporter growth, 96 h; 320,000 compounds, 6.9% hits; AID 504834, 2011; note: potency is the fitted concentration of half-maximal effect; % is set by controls: 0 for no effect and ±100 for the full control effect
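Cell-based qHTS: luciferase-tagged P. falciparum in erythrocytes (2% hematocrit, 0.05% parasitemia final) incubated with compounds for 96 hours, 37 C, 5% CO2; luciferase detection reagent then added and luminescence measured.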
HCV inh: qHTS Assay for Inhibitors of Hepatitis C Virus (HCV). Huh7.5.1 HCVcc-Cre infection, luciferase reporter, 44 h. Potency, µM (highest dose often 41.8 µM), inactives show at the highest dose activity change, negative = inhibition, hits mostly inhibitors. 340,000 compounds, 3.4% hits. AID 651820, 2012; note: potency is the fitted concentration of half-maximal effect; % is set by controls: 0 for no effect and ±100 for the full control effect
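Reporter virus HCVcc-Cre (~0.5 moi) infects cells exposed to compound; seeding density 1,000 cells/well with 4 h settling beforehand. Luminescence, 15 sec read, taken 44 h post-infection following a 15 min RT substrate incubation.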
Pf growth 48h: Primary qHTS for delayed death inhibitors of the malarial parasite plastid, 48 hour incubation; P. falciparum luciferase growth in erythrocytes, 48 h; 310,000 compounds, 5.9% hits; Potency, µM (doses to about 28.7 µM), inactives show at the top dose activity change, negative = inhibition, usual class: inhibitors; note: potency is the fitted concentration of half-maximal effect; % is set by controls: 0 for no effect and ±100 for the full control effect
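Here the parasites carry a stable luciferase gene and grow inside erythrocytes in Albumax-based RPMI medium with compound for one erythrocytic cycle. Activity is scored as loss of luminescent signal.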
The depositor's hits bear a star; ? = inconclusive; · = no result given; + = active, no number. Unless noted, calls come from the whole dose curve; as a rule, active = well fitted curve in the direction sought with a large enough effect; inconclusive = small, poorly fitted or top-dose-only effect, or another doubt; inactive = no such curve, though single readings can be large; an effect the other way counts as inactive or inconclusive.

SMILES | Sm TGR inh | SARS PLP yeast | HCMV inh | Pf growth 96h | HCV inh | Pf growth 48h
CCc1ccc(-c2[nH]c3c(c2-c2sc(C)c(C(=O)OC)c2O)c(=O)n(C)c(=O)n3C)cc1 | 3% | · | 10 | · | · | ·
O=C(c1ccc(Cl)cc1)C1CCCN(Cc2cnn(-c3ccccc3)c2)C1 (centres undefined) | 4% | 0% | -2 | 29% | 22µM* | -20%
COc1ccc(OC)c(NC(=O)c2ccc(CN(c3cc(Cl)ccc3C)S(=O)(=O)c3ccccc3)cc2)c1 | 0% | -1% | -38 | ? | -16% | 1.5µM*
COc1ccc(OC)c(-c2cc(C(=O)Nc3cc(C)n(Cc4ccc(Cl)cc4)n3)no2)c1 | 1% | -10% | 9 | 0% | 11µM* | 2.1µM*
CCOC(=O)[C@@H]1[C@H]2COc3ccccc3[C@@H]2N2C(=O)N(c3ccc(C(F)(F)F)cc3)C(=O)[C@]12C | · | · | 0 | · | -7% | ·
OC1CCCN(c2c3c(nc4cc(-c5cccc(Cl)c5)nn24)CCC3)C1 (centres undefined) | 4% | -23% | 2 | 0% | ? | 4.7µM*
COCCNC(=O)CSc1nc(-c2ccccc2)[nH]c1-c1ccc(OC)cc1 | 5% | · | -21 | · | · | ·
O=C1/C(=C/c2ccc(F)cc2)SC(=S)N1CC(=O)N1CCCCC1c1cccnc1 (centres undefined) | -10% | -6% | -83* | ? | ? | -4%
C[C@H]1COc2cccc(N3CCSCC3)c2S(=O)(=O)N1 | · | · | -1 | · | · | ·
CC(C)c1ccc(-c2nc(N3CCCCC3)[nH]c(=O)c2C#N)cc1 | -14% | -15% | 92 | -12% | 11% | -23%
COc1ccc(CCNc2oc(Cc3ccccc3)nc2C#N)cc1OC | 16% | 1% | -14 | · | 10µM* | -27%
CCO[C@H]1OC(C(=O)O)=C[C@@H](c2ccc3c(c2)OCO3)[C@@H]1CCCO | -9% | 0% | -101* | 26% | 2.5µM* | 0%
CCn1nnc(-c2ccccc2NS(=O)(=O)c2ccc(C(=O)OC)cc2)n1 | 1% | -7% | -29 | · | ? | 3%
COc1cc(C(=O)Nc2c(C(=O)O)[nH]c3ccccc23)cc(OC)c1OC | -15% | -1% | 26 | -1% | 20% | 1%
O=C(CNc1cccc(S(=O)(=O)N2CCOCC2)c1)Nc1cccc(Br)c1 | 8% | -1% | -29 | 9.3µM* | ? | 6.6µM*
COc1ccc(-c2nc(S(=O)(=O)c3ccccc3)c(N3CCOCC3)o2)cc1 | 40µM* | 13% | -22 | 56% | 6% | 3%
O=C(NCCc1csc(-c2cccnc2)n1)c1ccc(Br)o1 | 28µM* | 0% | -24 | 8.3µM* | ? | ?
CC(=O)Oc1ccc(/C(C)=N\N2CCN(Cc3ccc(Cl)cc3)CC2)cc1 | 0% | -1% | -10 | ? | ? | 144%
COc1ccc(C(=O)Nc2cc(C)nn2-c2cccc(F)c2)cc1OC | -8% | -1% | 24 | ? | -21% | 18%
CC(C)N1C(=O)C[C@H](S(=O)(=O)c2ccccc2)[C@H]1c1ccccc1 | · | · | 32 | · | · | ·
CCOc1ccccc1C(=O)Nc1ccccc1-c1ccccc1 | 11% | -29% | 2 | 4.1µM* | -22% | 13%
CN(C)S(=O)(=O)c1ccc(C(=O)NCCSc2ccc(Br)cc2)cc1 | 0% | 2% | 3 | -17% | 22µM* | 1%
Cc1nnc(SCc2cc(=O)oc3ccc4ccccc4c23)n1Cc1ccccc1 | -19% | -14% | 0 | -13% | -6% | 1%
CN1C(C(=O)NCC2CC2)CC2Cn3c(nc4cc5ccccc5cc43)C21 (centres undefined) | -13% | -7% | -5 | -17% | 13% | -20%
Cc1cc(C)nc(NC(=O)c2ccc(COc3ccccc3Cl)cc2)c1 | 3% | -1% | -9 | 9.3µM* | ? | -5%
Cc1cccc(OCC(=O)Nc2ccc3c(c2)nc(CN2CCCCC2)n3C)c1 | 9% | 0% | ? | -8% | ? | -14%

Assay outcomes (PubChem)
